Test [1] concerns the target Cytochrome P450 1A2 (Homo sapiens) (UniProt P05177). Description: p450-cyp1a2 (AID 410; calls by dose curve; also: potency is read from the fitted curve at half-maximal effect). In outline: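 Read-out is luminescence from luciferin produced by CYP1A2 demethylation of Luciferin-ME (100uM, at Km). Detection reagent stopped the 60 min NADPH-dependent reaction; signals were normalized to 57 uM furafylline.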
In test [2] the target is Glucocorticoid receptor (Homo sapiens) (UniProt P04150). The test can be described thus: GR-EFC Redistribution (AID 451; calls by dose curve; also: potency is read from the fitted curve at half-maximal effect). As to conditions: CHO-K1 GR-EFC translocation, beta-gal luminescence, 2 h. In short, it runs like this:
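CHO-K1 cells expressing nuclear EA and GR-ED fragments of b-gal; compounds titrated up to 46 uM final, 2 h at 37 C. GR nuclear translocation read as complemented b-gal luminescence after 1 h RT detection.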

Test [3] has as its target Mitogen-activated protein kinase 10 (Mus musculus) (UniProt Q61831). The test can be described thus: JNK3 AlphaScreen Assay (AID 530; active = well fitted curve in either direction with a large enough effect, not every such curve was filed as active;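 also: kinase came from lysate of stimulated human HepG2 cells; signal reports phosphorylation of biotinylated GST-cJun 1-79 at Ser73 with 10 µM ATP; series mostly up to about 57 µM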). In short, it runs like this:
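HepG2 lysate (IL-1b/TNFa pre-activated) + biotin-GST-cJun 1-79 + anti-pSer73 cJun; cpd titration, 15 min RT; ATP 10 uM start; Tris pH 7.6, MgCl2, DTT, vanadate; beads in EDTA buffer; AlphaScreen.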
On the technique in general: Alpha assays give light when donor and acceptor beads are brought close together.

For test [4], the target named is 3',5'-cyclic-AMP phosphodiesterase 4B (Homo sapiens) (UniProt Q07343). Description: qHTS Assay for Inhibitors of PDE-IV (AID 607; active = well fitted activation curve with a large enough effect in the main read-out, with a control signal flat, not every such curve was filed as active). In short, it runs like this: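 ACTOne HEK293 cells carry a modified cAMP-gated CNG channel and express endogenous PDE4; plated 1000 cells/well, compounds up to 22.9 uM final. Membrane-potential dye fluorescence (ex 535/em 590) was read; parental cells received 10 uM forskolin + 100 uM RO 20-1724.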
Chain of 3',5'-cyclic-AMP phosphodiesterase 4B (Homo sapiens) (Q07343 whole entry, looked up): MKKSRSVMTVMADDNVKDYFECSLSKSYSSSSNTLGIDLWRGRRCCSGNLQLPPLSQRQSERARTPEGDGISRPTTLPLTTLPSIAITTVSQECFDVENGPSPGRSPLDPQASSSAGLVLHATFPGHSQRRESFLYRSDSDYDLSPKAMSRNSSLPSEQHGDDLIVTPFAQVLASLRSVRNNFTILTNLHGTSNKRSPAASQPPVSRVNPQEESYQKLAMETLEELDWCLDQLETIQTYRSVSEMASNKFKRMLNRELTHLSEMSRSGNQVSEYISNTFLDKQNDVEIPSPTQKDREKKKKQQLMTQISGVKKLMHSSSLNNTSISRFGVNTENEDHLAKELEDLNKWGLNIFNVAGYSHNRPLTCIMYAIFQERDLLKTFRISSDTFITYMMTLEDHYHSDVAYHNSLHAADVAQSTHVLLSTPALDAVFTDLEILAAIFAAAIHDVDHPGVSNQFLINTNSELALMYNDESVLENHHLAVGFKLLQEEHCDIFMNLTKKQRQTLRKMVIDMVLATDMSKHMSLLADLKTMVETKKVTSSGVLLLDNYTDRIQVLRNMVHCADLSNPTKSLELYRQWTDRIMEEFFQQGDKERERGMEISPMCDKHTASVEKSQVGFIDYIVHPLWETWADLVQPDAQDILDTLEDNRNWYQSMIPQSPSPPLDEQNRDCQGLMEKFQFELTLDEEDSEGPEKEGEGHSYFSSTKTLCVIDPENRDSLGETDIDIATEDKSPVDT
In general terms: Quantitative high-throughput screening tests each substance at several concentrations.

The target in test [5] is Cytochrome P450 2C9 (Homo sapiens) (UniProt P11712). Description: qHTS Assay for Inhibitors and Substrates of Cytochrome P450 2C9 (AID 883). Also: nearly all actives have a fitted effect of over 60% in size. In short, it runs like this: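 Signal: luciferase luminescence reporting luciferin produced by CYP2C9. Conditions: 10nM enzyme, Luciferin-H 100uM at KM, 25mM KPO4, 37C, 60 min NADPH-driven reaction. Reference: 57uM sulphaphenazole as 100% inhibition.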
Chain of Cytochrome P450 2C9 (Homo sapiens) (P11712 whole entry, looked up): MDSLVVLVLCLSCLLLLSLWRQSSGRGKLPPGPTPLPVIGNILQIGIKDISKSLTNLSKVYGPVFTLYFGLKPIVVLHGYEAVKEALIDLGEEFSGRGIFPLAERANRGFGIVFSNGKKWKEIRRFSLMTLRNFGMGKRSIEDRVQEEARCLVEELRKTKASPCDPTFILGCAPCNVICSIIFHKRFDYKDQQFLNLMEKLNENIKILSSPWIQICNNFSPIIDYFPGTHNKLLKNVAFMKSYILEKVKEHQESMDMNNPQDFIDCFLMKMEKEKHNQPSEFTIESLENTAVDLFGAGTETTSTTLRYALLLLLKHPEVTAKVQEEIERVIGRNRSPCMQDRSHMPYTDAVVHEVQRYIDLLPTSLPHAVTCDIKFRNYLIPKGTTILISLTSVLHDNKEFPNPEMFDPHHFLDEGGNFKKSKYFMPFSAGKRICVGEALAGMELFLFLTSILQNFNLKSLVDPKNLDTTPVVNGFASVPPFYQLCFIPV

Test [6] addresses Cytochrome P450 2D6 (Homo sapiens) (UniProt P10635). The test can be described thus: qHTS Assay for Inhibitors and Substrates of Cytochrome P450 2D6 (AID 891).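 Also: luciferin methyl ether substrate demethylated by CYP2D6 with NADPH regeneration; nearly all actives have a fitted effect of over 60% in size.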 In short, it runs like this:
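Luminescent read-out of luciferin formed by 5 nM human CYP2D6 demethylating 30 uM Luciferin-ME EGE (Km level) over 60 min at room temperature after NADPH regeneration addition. Data normalized to full inhibition by 1.43 uM quinidine.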

Test [7] has as its target Cytochrome P450 2C19 (Homo sapiens) (UniProt P33261). Description: qHTS Assay for Inhibitors and Substrates of Cytochrome P450 2C19 (AID 899). Also: nearly all actives have a fitted effect of over 60% in size. Also: potency is read from the fitted curve at half-maximal effect. In short, it runs like this: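 Signal comes from luciferase acting on luciferin released by CYP2C19-mediated hydroxylation of Luciferin-H EGE, 10uM (KM). Assay mix: 5nM enzyme, 50mM KPO4; 60 min at 37C with NADPH regeneration. Data normalized against 57uM ketoconazole.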

The target of test [8] is Glucocorticoid receptor (Homo sapiens) (UniProt P04150). Description: GR-GFP Redistribution (AID 450;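 active = compounds whose dose series gives a full or clear partial fitted curve of increased nuclear translocation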; also: potency is read from the fitted curve at half-maximal effect).
Chain of Glucocorticoid receptor (Homo sapiens) (P04150 whole entry, looked up, the tested form may be a part): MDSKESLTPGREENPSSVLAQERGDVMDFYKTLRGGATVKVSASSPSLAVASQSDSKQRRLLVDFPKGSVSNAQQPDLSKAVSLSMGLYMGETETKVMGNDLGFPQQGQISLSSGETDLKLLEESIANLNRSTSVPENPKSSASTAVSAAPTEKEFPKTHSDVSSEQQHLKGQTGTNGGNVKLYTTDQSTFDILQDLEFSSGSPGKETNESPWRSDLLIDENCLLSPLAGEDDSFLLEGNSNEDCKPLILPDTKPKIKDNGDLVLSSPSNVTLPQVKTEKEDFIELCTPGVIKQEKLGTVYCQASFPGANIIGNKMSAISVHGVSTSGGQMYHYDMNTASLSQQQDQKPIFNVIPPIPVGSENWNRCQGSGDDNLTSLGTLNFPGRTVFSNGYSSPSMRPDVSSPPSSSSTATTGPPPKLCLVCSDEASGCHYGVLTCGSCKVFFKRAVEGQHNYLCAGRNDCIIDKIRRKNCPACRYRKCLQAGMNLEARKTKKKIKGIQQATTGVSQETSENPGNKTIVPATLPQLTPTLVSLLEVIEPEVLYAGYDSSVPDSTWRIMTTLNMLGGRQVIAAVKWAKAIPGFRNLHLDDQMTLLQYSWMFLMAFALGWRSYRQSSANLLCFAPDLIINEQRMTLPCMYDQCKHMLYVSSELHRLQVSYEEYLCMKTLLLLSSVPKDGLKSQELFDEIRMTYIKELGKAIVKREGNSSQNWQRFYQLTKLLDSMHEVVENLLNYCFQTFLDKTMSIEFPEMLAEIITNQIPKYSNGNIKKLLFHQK

A number with no mark means an inactive call. Inconclusive results are not listed. The source made the active and inactive calls. Unless noted, calls follow the shape of the dose curve; as a rule, active = well fitted inhibition curve with a large enough effect; inconclusive = small, poorly fitted or top-dose-only effect; inactive = no such curve, though single readings can be large or run the other way.

Results on 16 compounds are retold here after PubChem BioAssay (NCATS).

Chain of Cytochrome P450 1A2 (Homo sapiens) (P05177 whole entry, looked up): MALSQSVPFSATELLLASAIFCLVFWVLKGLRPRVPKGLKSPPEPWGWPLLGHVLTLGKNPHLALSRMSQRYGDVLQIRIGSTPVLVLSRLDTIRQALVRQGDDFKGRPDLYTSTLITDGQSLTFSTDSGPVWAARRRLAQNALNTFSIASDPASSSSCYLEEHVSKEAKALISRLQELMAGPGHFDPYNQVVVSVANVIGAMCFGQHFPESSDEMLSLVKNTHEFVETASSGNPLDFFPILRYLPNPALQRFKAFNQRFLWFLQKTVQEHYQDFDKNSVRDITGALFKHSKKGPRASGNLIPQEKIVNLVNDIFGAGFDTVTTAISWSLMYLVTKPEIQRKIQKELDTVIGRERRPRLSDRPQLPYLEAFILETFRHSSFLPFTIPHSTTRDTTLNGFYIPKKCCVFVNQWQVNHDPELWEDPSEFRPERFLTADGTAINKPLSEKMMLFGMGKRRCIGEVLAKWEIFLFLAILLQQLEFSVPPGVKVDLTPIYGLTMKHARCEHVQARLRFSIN
Chain of Cytochrome P450 2D6 (Homo sapiens) (P10635 whole entry, looked up): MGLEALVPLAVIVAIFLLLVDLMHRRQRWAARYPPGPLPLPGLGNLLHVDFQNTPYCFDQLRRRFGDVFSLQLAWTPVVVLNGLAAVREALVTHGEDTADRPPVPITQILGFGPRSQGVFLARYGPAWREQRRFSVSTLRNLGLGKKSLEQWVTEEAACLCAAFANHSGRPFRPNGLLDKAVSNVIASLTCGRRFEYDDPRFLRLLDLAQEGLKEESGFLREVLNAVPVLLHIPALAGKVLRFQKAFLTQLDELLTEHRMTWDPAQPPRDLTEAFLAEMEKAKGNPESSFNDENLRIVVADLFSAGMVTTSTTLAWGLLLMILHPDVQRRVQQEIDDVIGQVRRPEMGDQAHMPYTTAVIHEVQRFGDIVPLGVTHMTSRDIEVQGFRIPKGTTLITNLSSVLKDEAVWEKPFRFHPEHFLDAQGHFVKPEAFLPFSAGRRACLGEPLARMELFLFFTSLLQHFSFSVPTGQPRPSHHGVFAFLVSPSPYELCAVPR
Chain of Cytochrome P450 2C19 (Homo sapiens) (P33261 whole entry, looked up): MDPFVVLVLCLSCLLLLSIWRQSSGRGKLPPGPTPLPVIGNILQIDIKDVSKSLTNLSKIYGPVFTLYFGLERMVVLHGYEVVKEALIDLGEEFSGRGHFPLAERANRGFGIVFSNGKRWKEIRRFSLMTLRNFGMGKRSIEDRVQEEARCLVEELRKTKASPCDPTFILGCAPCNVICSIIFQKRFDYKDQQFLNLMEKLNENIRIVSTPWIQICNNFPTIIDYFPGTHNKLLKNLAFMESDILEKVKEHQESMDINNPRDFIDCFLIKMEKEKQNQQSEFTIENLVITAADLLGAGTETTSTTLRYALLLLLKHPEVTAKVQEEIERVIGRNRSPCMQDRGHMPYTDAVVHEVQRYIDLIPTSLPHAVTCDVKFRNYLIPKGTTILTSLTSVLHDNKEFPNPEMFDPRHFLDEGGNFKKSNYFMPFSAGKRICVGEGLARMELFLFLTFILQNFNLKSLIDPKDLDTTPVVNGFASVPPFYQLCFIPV

On to `CC(C)C[C@@H](CC(=O)N[C@@H](CCC(=O)O)CC(=O)O)NC(=O)[C@@H]1CNCC[C@H]1NC(=O)C[C@H](CCCN)NC(=O)C[C@H](Cc1ccccc1)NC(=O)[C@@H]1CNCC[C@H]1N`, for which the Potency in test [1] is 31.6 µM (active); in test [2] it was over 46 µM. The Potency entry in test [3], in test [4], in test [5], in test [6] and in test [7] was “inactive” in each case.

On to `CC(C)C[C@@H](CC(=O)N[C@@H](CCC(=O)O)CC(=O)O)NC(=O)[C@@H]1CCCC[C@H]1NC(=O)C[C@@H](NC(=O)C[C@H](Cc1c[nH]c2ccccc12)NC(=O)[C@@H]1CNCC[C@H]1N)C(C)C`, for which the Potency result in test [1], in test [3], in test [4], in test [5], in test [6] and in test [7] was “inactive” in each case. The Potency in test [2] was over 46 µM.

Regarding `CC(C)[C@@H](CC(=O)N[C@@H]1CCNC[C@H]1C(=O)N[C@H](CC(=O)N[C@@H](CCC(=O)O)CC(=O)O)Cc1ccccc1)NC(=O)C[C@H](CO)NC(=O)[C@@H]1CCCC[C@H]1N`, the Potency result in test [1], in test [3], in test [4], in test [5], in test [6] and in test [7] was “inactive” in each case. Besides, in test [2], the Potency is over 46 µM.

As for `CC(C)C[C@@H](CC(=O)N[C@@H](CCC(=O)O)CC(=O)O)NC(=O)[C@@H]1CCCC[C@H]1NC(=O)C[C@H](CCCN)NC(=O)C[C@H](Cc1ccccc1)NC(=O)[C@@H]1CNCC[C@H]1N`, the Potency result in test [1], in test [3], in test [4], in test [5], in test [6] and in test [7] was “inactive” each time. Also, the Potency in test [2] was over 46 µM.

`CC(C)[C@@H](CC(=O)N[C@@H]1CCCC[C@H]1C(=O)N[C@H](CC(=O)N[C@@H](CCC(=O)O)CC(=O)O)Cc1c[nH]c2ccccc12)NC(=O)C[C@H](Cc1c[nH]c2ccccc12)NC(=O)[C@@H]1CCCC[C@H]1N`: the Potency entry in test [1], in test [3], in test [4], in test [5], in test [6] and in test [7] was “inactive” throughout. In addition, in test [2], the Potency was over 46 µM.

Regarding `CC(C)C[C@@H](CC(=O)N[C@H](CC(=O)N[C@@H]1CCNC[C@H]1C(=O)N[C@H](CC(=O)N[C@@H](CCC(=O)O)CC(=O)O)CC(C)C)C(C)C)NC(=O)[C@@H]1CCCC[C@H]1N`, the Potency result in test [1], in test [3] and in test [4] was “inactive” throughout. Further, the Potency in test [2] was over 46 µM.

`CC(C)C[C@@H](CC(=O)N[C@@H](CCC(=O)O)CC(=O)O)NC(=O)[C@@H]1CCCC[C@H]1NC(=O)C[C@H](CCCN)NC(=O)C[C@H](Cc1ccccc1)NC(=O)[C@@H]1CCCC[C@H]1N`: the Potency entry in test [1], in test [3], in test [4], in test [5] and in test [6] was “inactive” throughout. In test [2], the Potency is over 46 µM.

As to `C/C(=C\COc1cc(=O)[nH]c2ccccc12)CC[C@@H](O)C(C)(C)O`, the Potency in test [1] is 20 µM (active); in test [8], over 46 µM. The Potency result in test [3], in test [5], in test [6] and in test [7] was “inactive” in each case.

For `CC(C)C[C@@H](CC(=O)N[C@H](CC(=O)N[C@@H]1CCNC[C@H]1C(=O)N[C@H](CC(=O)N[C@@H](CCC(=O)O)CC(=O)O)Cc1ccccc1)C(C)C)NC(=O)[C@@H]1CNCC[C@H]1N`, the figures for the Potency in test [1] and in test [2] were 31.6 µM (active) and over 46 µM, respectively. In addition, the Potency entry in test [3], in test [4], in test [5], in test [6] and in test [7] was “inactive” in each case.

As to `CC(C)C[C@@H](CC(=O)N[C@@H](CCCN)CC(=O)N[C@@H]1CCCC[C@H]1C(=O)N[C@H](CC(=O)N[C@@H](CCC(=O)O)CC(=O)O)Cc1ccccc1)NC(=O)[C@@H]1CCCC[C@H]1N`, the Potency result in test [1], in test [3], in test [4] and in test [6] was “inactive” throughout. In test [2], the Potency was over 46 µM.

As for `CC(C)[C@@H](CC(=O)N[C@@H]1CCNC[C@H]1C(=O)N[C@H](CC(=O)N[C@@H](CCC(=O)O)CC(=O)O)Cc1ccccc1)NC(=O)C[C@H](Cc1c[nH]c2ccccc12)NC(=O)[C@@H]1CNCC[C@H]1N`, the Potency result in test [1], in test [3], in test [4], in test [5], in test [6] and in test [7] was “inactive” throughout. For the same compound, the Potency in test [2] was over 46 µM.

For `COc1ccc([C@@H]2OC[C@]3(COC(C)=O)[C@H](C)C=C(C)[C@@H]2[C@H]3C)cc1`, the Potency in test [1] is 15.8 µM (active); in test [8] it was over 46 µM; in test [7] it was 6.31 µM (active). Also, the Potency result in test [6] was “inactive”.

Consider `COc1ccc([C@@H]2CC(=O)c3c(O)cc(O[C@@H]4O[C@@H](CO[C@@H]5O[C@@H](C)[C@@H](O)[C@@H](O)[C@H]5O)[C@@H](O)[C@@H](O)[C@H]4O)cc3O2)cc1O`, for which the Potency result in test [1], in test [3], in test [4], in test [5], in test [6] and in test [7] was “inactive” throughout. In addition, the Potency in test [8] was over 46 µM.

Consider `CC(C)C[C@@H](CC(=O)N[C@@H](CCC(=O)O)CC(=O)O)NC(=O)[C@@H]1CCCC[C@H]1NC(=O)C[C@@H](NC(=O)C[C@H](Cc1ccccc1)NC(=O)[C@@H]1CCCC[C@H]1N)C(C)C`, for which the Potency result in test [1], in test [3], in test [4], in test [5], in test [6] and in test [7] was “inactive” throughout. In addition, the Potency in test [2] was over 46 µM.

Turning to `O=c1cc(-c2ccccc2)oc2cc(O[C@H]3O[C@H](CO)[C@@H](O)[C@H](O)[C@@H]3O)c(O)c(O)c12`, the Potency result in test [1], in test [5], in test [6] and in test [7] was “inactive” each time. Further, the Potency in test [8] is over 46 µM.

As for `CC(C)[C@@H](CC(=O)N[C@@H]1CCNC[C@H]1C(=O)N[C@H](CC(=O)N[C@@H](CCC(=O)O)CC(=O)O)Cc1c[nH]c2ccccc12)NC(=O)C[C@H](CO)NC(=O)[C@@H]1CCCC[C@H]1N`, the Potency result in test [1], in test [3], in test [4], in test [5], in test [6] and in test [7] was “inactive” in each case. In addition, in test [2], the Potency was over 46 µM.
